Screening results deposited in PubChem BioAssay by several laboratories.
An excerpt weighted towards active compounds, which were near 3.5% of everything screened.
ERb SRC1 inh: ER-beta (human) coactivator binding inhibition; AID 633; Q92731; TR-FRET ER-beta LBD / SRC1-Cy5 peptide binding; receptor agonist-loaded with 1 µM estradiol; inhibition, % at 25.6 µM; actives 1.3% (n = 86,000);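 active = compounds whose percent inhibition of the receptor-coactivator binding signal exceeds about 50% in the single-dose screen, limit read from the data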;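 note: 0% = receptor plus peptide wells without compound and 100% = peptide-only wells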
FAK inh: FAK (human) kinase inhibition; actives 0.84% (n = 97,000); biochemical FAK kinase activity assay; inhibition, %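 (tested at 7 µM)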; Q05397; AID 727; in the data active = inhibition above about 19%;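 note: 0% = DMSO and 100% = reference compound high control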
CD11b adhes enh: increases human CD11b/CD18 adhesion to fibrinogen. P05107+P11215. actives 0.07% (n = 93,000). activation, % at 10 µM. K562 CD11b/CD18 adhesion to fibrinogen, ATPlite luminescence;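 active = 10 µM primary screen giving 50% or more activity, confirmed by 40% or more on retest at that dose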
Target sequence (P05107 whole entry, looked up, other chains not shown): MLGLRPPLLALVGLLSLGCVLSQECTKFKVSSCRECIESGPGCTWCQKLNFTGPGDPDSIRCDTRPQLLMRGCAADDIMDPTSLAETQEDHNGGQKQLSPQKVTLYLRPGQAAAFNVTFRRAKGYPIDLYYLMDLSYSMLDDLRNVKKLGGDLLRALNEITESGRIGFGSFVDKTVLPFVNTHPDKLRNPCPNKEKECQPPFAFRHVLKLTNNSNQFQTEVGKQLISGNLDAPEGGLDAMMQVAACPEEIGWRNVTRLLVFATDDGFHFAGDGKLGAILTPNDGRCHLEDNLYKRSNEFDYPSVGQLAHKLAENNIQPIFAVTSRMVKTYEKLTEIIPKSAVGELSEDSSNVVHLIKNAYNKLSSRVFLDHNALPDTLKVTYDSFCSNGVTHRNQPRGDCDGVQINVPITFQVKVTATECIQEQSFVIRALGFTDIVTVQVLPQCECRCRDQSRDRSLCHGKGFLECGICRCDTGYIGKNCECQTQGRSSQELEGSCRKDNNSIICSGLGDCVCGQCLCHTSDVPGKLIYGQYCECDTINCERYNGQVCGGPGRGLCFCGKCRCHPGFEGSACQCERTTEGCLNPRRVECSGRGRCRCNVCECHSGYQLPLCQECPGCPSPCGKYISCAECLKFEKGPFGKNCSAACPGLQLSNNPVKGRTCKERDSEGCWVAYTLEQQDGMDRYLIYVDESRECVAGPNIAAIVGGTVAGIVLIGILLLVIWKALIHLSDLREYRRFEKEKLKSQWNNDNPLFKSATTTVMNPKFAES
ERa coact inh: blocks coactivator binding to human estrogen receptor alpha | TR-FRET ER-alpha LBD / SRC-1 peptide, estradiol-bound | P03372 | inhibition, % at 25.6 µM | actives 1.7% (n = 86,000); in the data active = inhibition above about 50%;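 note: 0% = receptor plus peptide control and 100% = peptide only without receptor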
Mac1 fbg inh: blocks human CD11b/CD18 adhesion to fibrinogen; inhibition, % at 10 µM; K562 CD11b/CD18 adhesion to fibrinogen, ATPlite luminescence; Mn2+ added to activate the integrin; AID 1497; actives 0.54% (n = 93,000);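 active = primary inhibition of 50% or more at 10 µM, then 40% or more on retest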
ERa SRC1 pot: enhances coactivator binding to human estrogen receptor alpha; P03372; TR-FRET ERalpha-LBD/SRC-Cy5 coactivator binding, 2 h; 100 = basal binding, no effect; coactivator binding (% of control), % at 25.6 µM; actives 1.3% (n = 86,000); AID 639; in the data active = activity above about 200%;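 note: binding measured in presence of low estradiol as agonist stimulus; 0% = peptide alone without receptor and 100% = receptor with peptide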
* marks the source's active call; other numbers are inactive results; x = no result shown; [ ] = dose if it differs, or a comment.

SMILES | ERb SRC1 inh | FAK inh | CD11b adhes enh | ERa coact inh | Mac1 fbg inh | ERa SRC1 pot
COc1cc(/C=N/NC(=O)Nc2cccc3nsnc23)cc(OC)c1OC | x | 2 | 4 | x | -6 | x
Cc1ccc(-c2nc(N/N=C/c3cccnc3)c3ccccc3n2)cc1 | -4 | 1 | -8 | 6 | 95* | 78
O=C(Nc1ccc(N2CCCC2)cc1)c1ccc(Br)o1 | 68*[fluorescence artefact?] | 4 | 54 | 59*[fluorescence artefact?] | 9 | 58
O=C(Nc1nc2ccccc2[nH]1)C1CC(=O)N(c2ccc3c(c2)OCCO3)C1 (stereo not given) | 43 | 2 | 10 | 68*[fluorescence artefact?] | 0 | 53
COc1ccc(N(C(=O)C2CCCCC2)C2C=CS(=O)(=O)C2)c(OC)c1 (stereo not given) | x | -1 | 7 | x | -28 | x
CC(C)c1ccc(-c2c(C#N)c(N)nc(SCC(=O)N3CCCCCC3)c2C#N)cc1 | 50 | -10 | 1 | 43 | -2 | 260*[fluorescence artefact?]
COc1ccc(NC(=O)Cc2nn(C)c(=O)c3ccccc23)c2ncccc12 | 17 | x | -2 | -5 | 2 | 217*
COCCCNc1nc2c([nH]1)c(=O)[nH]c(=O)n2C | 52* | -2 | -5 | -8 | -2 | 159
Cc1ccc(-n2c(SCC(=O)NCC3CCCO3)nc3c(c2=O)SCC3)cc1 (stereo not given) | -5 | x | 3 | 1 | -12 | 117
CN(Cc1ccccc1)C(=O)C1CCN(S(=O)(=O)c2cc([N+](=O)[O-])ccc2Cl)CC1 | x | x | 0 | x | -10 | x
COc1cccc2[nH]c3c(N4CCN(Cc5ccc6c(c5)OCO6)CC4)ncnc3c12 | 3 | -3 | 2 | 4 | 8 | 95
Cc1cccc(NC(=O)CSc2nnc(-c3ccccc3Br)o2)c1C | -4 | -5 | 0 | 8 | 4 | 100
CC(/C=C/c1ccc2c(c1)OCO2)=N/NC(=O)CNc1ccc(C)cc1 | x | -14 | x | x | x | x
CCOc1ccc(Br)cc1/C(C)=N\NC1=NCCN1 | 14 | 1 | -6 | 23 | 84* | 80
Nc1cc(=O)nc(SCC(=O)NCc2ccccc2)n1CCc1ccccc1 | 2 | 2 | -2 | 1 | -8 | 90
Cn1c(=O)[nH]c(=O)c2c1ncn2CCN1CCCCC1 | -12 | -8 | -4 | 1 | 6 | 110
CCCn1c(=O)c2c(c3ccccc31)OCC(=O)N2 | 14 | x | 5 | 6 | -4 | 93
COc1ccc(Cl)cc1C(=O)NNC(=S)NC(=O)c1cc(-c2ccccc2)nc2ccccc12 | x | -21 | 62* | x | 16 | x
c1ccc(-n2ncc3c2ncn2nc(-c4ccco4)nc32)cc1 | 49 | -4 | 20 | 45 | 21 | 315*[fluorescence artefact?]
CC(=O)c1c(COC(=O)c2cccnc2)nc2ccccc2[n+]1[O-] | 57*[fluorescence artefact?] | -2 | 3 | 65*[fluorescence artefact?] | -9 | 52
COc1ccc(Oc2nc3c(c(=O)n(C)c(=O)n3C)n2Cc2ccccc2)cc1 | 1 | 3 | 2 | 2 | -16 | 208*[fluorescence artefact?]
C#CC[N+]1(CC#Cc2ccccc2)CCCC1 | x | 1 | x | x | x | x
COc1ccc(Cn2cc3c(-c4ccc(F)cc4)nnc-3c3cc(OC)c(OC)cc32)cc1 | 34 | -1 | 12 | 49 | 26 | 262*[fluorescence artefact?]
Cc1ccccc1C(=O)Nc1cccc(NC(=O)c2ccc(-c3ccc(Br)cc3)o2)c1 | 44 | 1 | 17 | 79*[fluorescence artefact?] | 6 | 67
O=C(Nc1ccc2c(c1)OCO2)C1CCN(C(=O)CSc2ncnc3ccccc23)CC1 | 46 | 14 | 3 | 55*[fluorescence artefact?] | -12 | 60
SMILES | ERb SRC1 inh | FAK inh | CD11b adhes enh | ERa coact inh | Mac1 fbg inh | ERa SRC1 pot
C1CCC(c2nn3c(-c4n[nH]c5c4CCC5)nnc3s2)CC1 | 61* | 6 | 7 | 75* | 5 | 20
O=C(COc1ccc(S(=O)(=O)N2CCCC2)cc1Cl)NC1CCCC1 | -3 | -1 | -1 | -5 | -3 | 105
CCC1C(=O)Nc2nc(-c3ccccc3)c(-c3ccccc3)n2N=C1C (stereo not given) | 2 | 2 | -4 | -3 | 0 | 97
COc1ccc(OC)c(C2SCCN2S(=O)(=O)c2cccc(C(F)(F)F)c2)c1 (stereo not given) | 1 | -6 | -4 | -9 | 0 | 109
CCCCn1c(=O)[nH]c2ccccc21 | -13 | 4 | 1 | -4 | 0 | 111
Cc1cc(C(=O)COc2ccc3ccc(=O)oc3c2)c(C)n1Cc1cccs1 | 37 | x | -5 | 58*[fluorescence artefact?] | 20 | 347*[fluorescence artefact?]
Cc1ccc(C)n1-c1cccc(C(=O)O)c1 | 25 | x | 8 | 0 | -10 | 328*
O=C(c1noc2c1CCCC2)N1CCN(C(c2ccccc2)c2ccccc2)CC1 | -10 | x | 12 | -11 | 1 | 240*
Cc1ccc(OCc2nnc(SCC(=O)Nc3sc(C)c(C)c3C#N)n2C)cc1 | 10 | x | -4 | 15 | 3 | 250*
Cc1cc(C)cc(NC(=O)CSc2nnc(-c3ccccc3C)o2)c1 | -16 | 7 | -4 | -13 | 6 | 103
CCOC(=O)c1ccc(N2C(=O)c3n[nH]c(C)c3C2c2ccc(OC)cc2)cc1 (stereo not given) | -7 | -1 | 1 | 99*[fluorescence artefact?] | 50 | 110
O=C(Cc1sc(-c2ccccc2Cl)nc1-c1ccccc1)Nc1ccccc1 | -4 | -11 | -5 | 9 | -1 | 235*[fluorescence artefact?]
O=C(NCc1cccnc1)C1c2ccccc2C(=O)N1Cc1ccco1 (stereo not given) | 51*[fluorescence artefact?] | 1 | 2 | 0 | -34 | 93
CC(=O)C1=C(O)C(=O)N(C)C1c1ccccc1F (stereo not given) | -2 | x | 5 | -4 | -2 | 105
O=C(CN1CCN(c2ccc(F)cc2)CC1)Nc1cc(C(F)(F)F)ccc1Cl | 6 | -1 | 1 | -20 | -6 | 115
CCOC(=O)CC1(CC(=O)OCC)NC(=O)c2c(C)sc(C(=O)OCC)c2N1 | 4 | -3 | 5 | 0 | 0 | 105
Cc1ccc2ccc(C3C(=O)c4ccccc4C3=O)nc2c1 | 2 | 13 | x | 11 | x | 395*
COc1cccc(NC(=O)CSc2nnc(-c3ccc(C)cc3)o2)c1 | -1 | -5 | -2 | 1 | -1 | 196
O=C(Cc1sc(-c2ccccc2Cl)nc1-c1ccccc1)Nc1ccc(F)cc1 | -1 | -2 | 0 | -5 | 8 | 136
O=C(CSc1nc(Nc2ccccc2)nc(N2CCOCC2)n1)N1CCCC1 | -3 | 0 | 3 | -7 | 8 | 92
Cc1ccc(S(=O)(=O)NC(=O)Nc2ccccc2F)cc1 | 8 | 1 | x | 4 | x | 93
COC(=O)c1c(-c2ccncc2)csc1NC(=O)c1ccoc1C | 3 | -1 | 4 | 8 | -8 | 321*
Cc1ccnc(N/C=C(\C#N)c2nc(-c3cccc(Br)c3)cs2)c1 | x | -1 | 61 | x | -37 | x
O=C(CCn1nnc2ccccc21)Nc1nnc(COc2ccccc2F)s1 | -2 | 4 | 1 | 32 | 8 | 100
Fc1ccc(CSc2nncn2NC/C=C/c2ccccc2)cc1 | x | 3 | -1 | x | 3 | x
C=CCn1c(COc2cccc3ccc(C)nc23)nnc1SCC(=O)O | -6 | 0 | -2 | -3 | -5 | 99
COc1ccccc1-n1cnc2c(c1=O)c1nc3ccccc3nc1n2-c1ccc(C)c(C)c1 | x | x | -3 | x | 6 | x
